Compound activity deposited in PubChem BioAssay by several laboratories.
V-ATPase pH = yeast V-ATPase proton transport regulation by pHLuorin; AID 504577; hit rate 0.37% among 350,000; response, % at 10 µM; S. cerevisiae, pHLuorin cytosolic pH fluorescence; in the data active = response mostly above about 7.3%, no sharp cut-off; inactive = mostly below about 5.4%; also: actives read high
SKKanGAS inh = SKKanGAS growth inhibition; S. pyogenes SKKanGAS, kanamycin growth, BacTiter-Glo, 6 h; inhibition, % at 7.5 µM; hit rate 1.3% among 300,000;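 active = mean replicate score, as percent of positive control median, at least 50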;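 also: strain carries kanamycin resistance gene driven by streptokinase promoter and grows in 40 µg/ml kanamycin; loss of luminescence reflects streptokinase promoter inhibition or plain growth inhibition; 0% = median of DMSO wells and 100% = positive control at its reference dose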
tim10-1 inh = growth inhibitors of tim10-1 mutant yeast; AID 463190; hit rate 2.2% among 330,000; inhibition, % at 20 µM; S. cerevisiae tim10-1 ts strain growth, BacTiter-Glo, 24 h;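 active = inhibition of at least 40%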;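 also: mutant grown at 25 °C; 0% = DMSO wells with yeast and 100% = wells holding no yeast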
TIM10 inh = inhibits growth of TIM10 yeast strain. S. cerevisiae TIM10 strain growth, BacTiter-Glo luminescence, 24 h. inhibition, % at 10 µM. hit rate 1.4% among 330,000. AID 463195;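 active = inhibition of 40% or more at the single tested concentration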;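 also: wild-type TIM10 isogenic control strain grown at permissive 25 °C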
PfHsp90 set2 = growth inhibition of yeast expressing Plasmodium Hsp90 | S. cerevisiae expressing PfHsp90, BacTiter-Glo ATP, 48 h; yeast lacking PDR1 and PDR3 efflux regulators | inhibition, % at 9.4 µM | hit rate 0.32% among 310,000 | AID 504621;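 active = every replicate shows inhibition above about 80%, whatever the replicate mean, limit read from the data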;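 also: 0% = DMSO neutral controls and 100% = 20 µM radicicol positive controls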
tim23-1 inh = growth inhibitors of tim23-1 mutant yeast | S. cerevisiae tim23-1 growth, BacTiter-Glo luminescence, 24 h | inhibition, % at 20 µM | hit rate 1.3% among 330,000 | AID 463212;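 active = growth inhibition of the mutant yeast at or above 50%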;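 also: temperature-sensitive mutant grown at 25 °C; plate controls were DMSO-treated mutant yeast for no effect and medium wells lacking yeast for full effect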
tim10-1 confirm = tim10-1 yeast growth inhibition, confirmed. S. cerevisiae tim10-1 ts strain growth, BacTiter-Glo, 24 h. shares compounds with tim10-1 inh. hit rate 56% among 7,400. inhibition, % at 20 µM;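 active = inhibition of yeast growth at or above a set limit in either of two repeat tests at 20 µM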;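 also: tim10-1 mutant grown at permissive 25 °C to find synthetic lethal compounds; 0% = DMSO yeast wells and 100% = medium wells without yeast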
* = called active by the depositor; ? = inconclusive; . = no result given. Only some compounds are listed: those with a hit (about 4.6% of all), similar ones and a draw of the others.

SMILES	V-ATPase pH	SKKanGAS inh	tim10-1 inh	TIM10 inh	PfHsp90 set2	tim23-1 inh	tim10-1 confirm
COc1cccc(-c2csc(N3CCN(C(=S)Nc4ccccc4Cl)CC3)n2)c1	8.3	14.9	43.7*	29.1	-30.8	25.0	34.0*
O=C(NCc1ccco1)c1cc2cc(Br)ccc2o1	-3.0	-7.1	25.0	8.7	14.5	43.8	.
Cc1ccc(-c2nc(C(=O)NCCCN3CCOCC3)cc3c2[nH]c2ccccc23)cc1	0.0	10.4	40.5*	18.5	.	26.0	32.4*
CCn1c(SCc2nc3ccccc3c(=O)[nH]2)nc2ccccc21	-1.6	8.7	44.1*	11.6	1.5	20.7	24.5
CC(=O)c1ccc(NC(=O)C(C)Nc2ccc(Cl)cc2)cc1 (stereo not drawn)	4.7	1.7	11.3	16.1	.	5.7	.
CCOc1ccc2cc(C#N)c(SCC(=O)N3CCOCC3)nc2c1	-5.5	-3.2	43.3*	13.4	.	22.5	26.8
Cc1ccc([C@H]2N[C@]3(CCCN(Cc4ccc(F)cc4)C3=O)[C@H]3C(=O)N(C)C(=O)[C@@H]23)cc1	-1.8	.	.	.	.	.	.
COC(=O)C1=C(C)NC2=C(C(=O)CCC2)C1c1ccc(-c2ccsc2C(=O)OC)o1 (stereo not drawn)	-0.5	-1.0	0.0	4.2	5.2	2.2	.
CSc1ccc(/C=C/C(=O)c2c(O)cc(C)oc2=O)cc1	1.1	20.9	46.9*	33.2	15.5	44.1	38.5*
C[C@@H]1CN([C@@H](C)CO)C(=O)c2cc(Br)cnc2O[C@H]1CN(C)C(=O)Nc1ccc(F)cc1	3.4	.	.	.	.	.	.
Cc1ccc(S(=O)(=O)Nc2c(C)cc(C)nc2Cl)cc1	0.4	-0.6	31.4	12.2	7.8	17.4	.
Cc1ccc(SCCNC(=S)Nc2ccc(C)c(C)c2)cc1	5.7	36.2	37.5	33.9	-34.3	39.1	.
N=c1c2c(-c3ccccc3)c(-c3ccccc3)n(Cc3ccco3)c2ncn1CCO	-3.1	-5.4	43.0*	32.3	-8.3	36.0	28.0
CCOC(=O)/C(C#N)=C/c1c(N2CCN(c3ccccc3)CC2)nc2ccccn2c1=O	4.2	6.4	43.6*	25.2	-25.5	40.4	30.3
O=C1C=C(c2ccc(OC(F)(F)F)cc2)C[C@@H](c2ccc(Cl)cc2)C1	-3.3	.	24.7	16.9	-5.8	32.0	.
CCN(CC)S(=O)(=O)c1cccc(NC(=O)c2ccc(SC)cc2OC)c1	0.1	7.0	43.3*	20.4	26.8	32.1	37.4*
O=C(/C=C/c1cccc([N+](=O)[O-])c1)NCCSCc1ccc(Cl)cc1	-1.9	5.2	45.3*	25.4	8.4	27.8	21.8
CC1CC(OC(=O)CN2CCCCC2)CC(C)(C)C1 (stereo not drawn)	.	4.1	1.1	0.4	.	-9.5	.
Cc1cc(C)n(-c2ccc(C(=O)OCn3nnc4ccccc4c3=O)cc2)n1	-6.0	3.8	49.2*	27.3	-5.0	40.9	41.8*
COc1ccccc1-c1nnc(Sc2nc([N+](=O)[O-])nn2C)o1	2.0	1.1	48.0*	35.0	.	44.3	41.7*
O=C(Nc1ncc2c(n1)-c1ccccc1CC2)c1ccccc1	2.9	1.6	47.3*	11.6	-6.6	38.6	29.1
O=S(=O)(Nc1cccc2cccnc12)c1ccccc1	-0.1	?	25.6	33.3	-30.3	23.4	.
O=CNc1c(Cl)cc2c(c1Cl)Cc1cc([N+](=O)[O-])ccc1-2	-0.7	.	.	.	.	.	.
Cc1ccccc1-c1nc(CN2CCN(C(=O)c3ccco3)CC2)c(C)o1	-0.5	-2.1	6.9	9.3	-26.1	18.2	.
Cc1ccc(NC(=O)C2CCN(S(=O)(=O)c3ccc4c(c3)NC(=O)C(C)S4)CC2)cc1Cl (stereo not drawn)	-4.3	28.2	10.9	10.9	-12.8	14.3	.
CCOc1cc(CN2CCC(n3nccc3NC(=O)C3CC3)CC2)ccc1O	-0.3	-0.7	20.8	4.3	-4.8	13.2	.
Cc1cccc(CSCCNC(=O)CSCc2ccc([N+](=O)[O-])cc2)c1	-3.1	0.5	45.9*	20.3	-8.6	30.4	27.8
CCc1ccccc1NC(=O)C1CCCN(S(=O)(=O)c2ccc3c(c2)CC(C)N3C(C)=O)C1 (stereo not drawn)	4.0	-15.1	10.4	7.9	-2.7	22.6	.
CCc1cccc(NS(=O)(=O)c2ccc(-n3cccn3)cc2)c1	3.8	3.4	50.4*	12.3	0.8	37.9	17.9
